Experimental findings from PubChem BioAssay are described below.

Structures are written as SMILES. Inconclusive results are not listed. Calls of active or inactive are those of the source.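 How the source made its calls, unless noted: active means inhibition above 50%, about 3 SD of the validation set; inactive means the rest.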

Experiment [1] is described as follows: rapamycin-like changes in RPL19A-GFP expression – cell-based, S. cerevisiae, multiplex flow cytometry, primary screen (AID 1862; in the data active means percent of DMSO control GFP below about 86%;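 further: lower values mimic rapamycin by blocking the RPL19A rise seen in DMSO cells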). Conditions: S. cerevisiae RPL19A-GFP strain, flow cytometry fluorescence, 3 h; at 10 µM; stronger effect = lower value.
Experiment [2] in a line: TOR pathway GLN3 branch reporter MEP2-GFP changes – S. cerevisiae, multiplex flow cytometry, primary screen (AID 1867;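 active means GFP response, as percent of the DMSO control, above the screen-wide mean plus 3 SD, about 139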;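 further: median GFP channel fluorescence of barcode-gated MEP2-GFP cells measured by flow cytometry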). Conditions: S. cerevisiae MEP2-GFP strain, 3 h, at 10 µM, stronger effect = higher value, 100% means same as DMSO wells.
Experiment [3] is described as follows: TOR pathway RTG branch CIT2 reporter changes – S. cerevisiae, GFP fusion, multiplex flow cytometry, primary screen (AID 1870;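 active means percent response above a set limit, the screen-wide mean plus 3 SD, cut at about 130% in these data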;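 further: barcoded CIT2-GFP strain pooled with four other GFP strains with rapamycin as positive control; median GFP fluorescence per well over plate mean of DMSO wells so 100% = DMSO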). The note with it: S. cerevisiae CIT2-GFP expression, 3 h, at 10 µM, stronger effect = higher value.
A short description of experiment [4]: TOR pathway LAP4-GFP level changes – S. cerevisiae, multiplex flow cytometry, primary screen (AID 1873;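 active means GFP signal, as percent of the solvent control, above the screen mean plus 3 SD, about 149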). Conditions: S. cerevisiae LAP4-GFP expression, 3 h, at 10 µM, stronger effect = higher value.
A short description of experiment [5]: yeast AGP1-GFP level changes, GLN3 branch – cell-based, multiplex flow cytometry, S. cerevisiae, primary screen (AID 1887;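 active means GFP signal above the screen-wide mean plus 3 SD, that is over about 124.5% of the solvent control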;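 further: AGP1-GFP fusion strain of S. cerevisiae within a five-strain barcoded multiplex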). Conditions: 3 h, at 10 µM, stronger effect = higher value.
The nature of experiment [6]: reduced mouse 2C T cell binding to pMHC/ICAM-1 vesicles – MLPCN validation set, flow cytometry, LFA-1/ICAM-1 modulator project, pilot screen (AID 2523;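 active means response below a set limit, under 55% cells CD8-positive and vesicle-bound, and CD8 cells' 90th-percentile brightness under 279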;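 on vesicle binding response: mean PE anti-B7-1 fluorescence of CD8+ cells relative to row control; 100% = QL9-loaded vesicles with DMSO vehicle in the same plate row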). Conditions: 2C mouse CD8+ T cells, at 7 µM, stronger effect = lower value; double positive events: measured here: CD8+/vesicle+ event percentage.
For experiment [7], the target named is Integrin beta-1 (Homo sapiens) + Integrin alpha-4 (Homo sapiens) (UniProt P13612+P05556). Briefly: alpha4beta1 integrin LIBS antibody binding reduction – U937 cells, HUTS-21 mAb, flow cytometry, validation set, VLA-4 allosteric modulator project, pilot screen (AID 2674).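 Further: antibody binding induced by the VLA-4 ligand LDV present at three times its Kd; 0% = LDV ligand with antibody and no compound and 100% = antibody without LDV.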 Conditions: HUTS-21 LIBS mAb binding, at 6.7 µM, stronger effect = higher value, binding induced by LDV ligand.

Experiment [8] can be described thus: calorie-restriction mimetic ROS inhibitors, yeast – validation compound set, pilot screen (AID 2706;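 active means superoxide response below 65% of plate, a cut near 3 SD across the whole screen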;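 further: yeast exposed to compound for one week at 30 degrees C before staining; 100% = mean of all compound wells on the same plate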). Conditions: S. cerevisiae aging, superoxide DHE fluorescence; at 10 µM; stronger effect = lower value.
The target of experiment [9] is Beta-adrenergic receptor kinase 1 (Homo sapiens) (UniProt P25098). Put plainly: GRK2 binders displacing RNA aptamer, biochemical, validation, human GRK2, bead flow cytometry (AID 488806;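 active means aptamer binding inhibition above 30%, about 3 SD of noise from non-fluorescent compounds; inactive means inhibition at or below 30%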). The note with it: bead-bound GRK2, FAM-aptamer displacement, at 10 µM, stronger effect = higher value.
The target in experiment [10] is Beta-2 adrenergic receptor (Homo sapiens) (UniProt P07550). Put plainly: agonist-induced loss of surface beta2AR – cell-based, FAP fluorogen, flow cytometry, validation set, pilot screen (AID 504459;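 active means percent response above 42, roughly 3 SD of non-fluorescent test compounds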;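 further: agonist-driven loss of surface beta2AR via internalization measured by FAP dye flow cytometry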). The note with it: Am2.2-beta2AR cells, at 10 µM, stronger effect = higher value.
For experiment [11], the target named is AP-2 complex subunit beta (Homo sapiens) (UniProt P63010). Briefly: beta-arrestin/AP2 interaction blockers – biochemical, validation set, GST-AP2 beads, flow cytometry, pilot screen (AID 504541;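 active means inhibition above 54%, about 3 SD of non-fluorescent compounds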;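 further: AP2 carries R879A mutation and is captured from E. coli lysate; bead-bound FITC arrestin peptide fluorescence measuring arrestin peptide binding to AP2; 0% = DMSO wells and 100% = excess unlabeled arrestin peptide control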). The note with it: FITC arrestin peptide, at 10 µM, stronger effect = higher value, AP2 beta2 appendage fragment, R879A mutant.
The nature of experiment [12]: cytosolic pH regulators acting via V-ATPase – S. cerevisiae, pHLuorin, HTS validation (AID 504600; in the data active means response above about 15%;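 further: plate controls were DMSO for no effect and reference compound for full effect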). Conditions: V-ATPase proton transport, at 10 µM, stronger effect = higher value.
Experiment [13] deals with anti-desmoglein-3 scFv antibody binding to human DSG3. Put plainly: blockers of pathogenic pemphigus antibody–desmoglein-3 binding – biochemical, validation compound set, bead-based, flow cytometry, pilot screen (AID 588368;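 active means binding below the plate cutoff, the plate median minus 3 SD, with a reading above zero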;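 further: signal is the median channel fluorescence of bead-bound GFP antibody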). Conditions: Protein G beads, DSG3-Fc, scFv-GFP binding, at 10 µM, stronger effect = lower value.
Experiment [14] in a line: Nile Red efflux blockade in pump-expressing yeast – validation compound set, multiplex, phenotypic, pilot screen (AID 588506;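 active means efflux inhibition above 0.42, the validation set average plus 4 SD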;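 further: Nile Red retained in cells so higher fluorescence means more efflux inhibition; 0 = negative control wells and 1 = enniatin B 25 µM full block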). The note with it: S. cerevisiae pump-expressing triplex, Nile Red efflux flow cytometry; at 10 µM; stronger effect = higher value; the pumps come from Candida albicans.
In experiment [15] the target is ATP-binding cassette sub-family B member 6 (Homo sapiens) (UniProt Q9NP58). Briefly: blockers of ABCB6-driven porphyrin uptake – K562-ABCB6 cells, flow cytometry, validation set, pilot screen (AID 588550;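 active means inhibition above the screen-wide mean plus 3 SD, about 51%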;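 further: 0% = DMSO wells and 100% = benzethonium chloride 70 µM positive control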). Conditions: K562-ABCB6 porphyrin accumulation, 1 h, at 10 µM, stronger effect = higher value.
The nature of experiment [16]: AML differentiation inducers, ER-HoxA9 marrow cells – cell-based, GFP/MAC1 double positive, flow cytometry, validation set, primary screen (AID 588685;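 active means differentiation response of at least 50%, scaled between solvent and reference control, from cells with both markers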;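 further: compound exposure lasts four days before antibody staining and flow analysis; 0% = DMSO wells and 100% = 5 µM fulvestrant positive control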). The note with it: stronger effect = higher value, normalized: vehicle 0, fulvestrant 100.

Chain of ATP-binding cassette sub-family B member 6 (Homo sapiens) (Q9NP58 whole entry, looked up): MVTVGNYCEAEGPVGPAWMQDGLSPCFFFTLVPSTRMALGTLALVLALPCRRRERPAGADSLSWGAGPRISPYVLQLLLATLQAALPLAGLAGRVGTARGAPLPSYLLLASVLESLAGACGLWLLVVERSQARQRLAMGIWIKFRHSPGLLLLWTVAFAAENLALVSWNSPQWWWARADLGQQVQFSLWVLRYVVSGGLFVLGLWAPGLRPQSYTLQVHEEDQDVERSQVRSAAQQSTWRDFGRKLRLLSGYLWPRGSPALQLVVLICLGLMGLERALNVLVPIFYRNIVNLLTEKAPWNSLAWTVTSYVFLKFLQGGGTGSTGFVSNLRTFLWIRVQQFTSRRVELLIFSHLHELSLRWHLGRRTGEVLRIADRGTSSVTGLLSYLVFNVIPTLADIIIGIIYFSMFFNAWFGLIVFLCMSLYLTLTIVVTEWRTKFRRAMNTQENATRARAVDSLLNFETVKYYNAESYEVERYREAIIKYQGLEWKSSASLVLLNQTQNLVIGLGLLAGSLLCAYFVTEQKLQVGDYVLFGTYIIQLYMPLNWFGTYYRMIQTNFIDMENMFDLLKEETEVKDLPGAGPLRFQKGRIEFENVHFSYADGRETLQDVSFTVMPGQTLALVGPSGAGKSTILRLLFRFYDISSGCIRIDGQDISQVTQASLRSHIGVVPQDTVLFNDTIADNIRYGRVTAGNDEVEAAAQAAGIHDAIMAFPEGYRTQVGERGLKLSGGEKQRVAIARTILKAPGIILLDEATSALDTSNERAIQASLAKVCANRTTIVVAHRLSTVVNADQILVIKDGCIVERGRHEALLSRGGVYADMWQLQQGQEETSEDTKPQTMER
Chain of Beta-adrenergic receptor kinase 1 (Homo sapiens) (P25098 whole entry, looked up): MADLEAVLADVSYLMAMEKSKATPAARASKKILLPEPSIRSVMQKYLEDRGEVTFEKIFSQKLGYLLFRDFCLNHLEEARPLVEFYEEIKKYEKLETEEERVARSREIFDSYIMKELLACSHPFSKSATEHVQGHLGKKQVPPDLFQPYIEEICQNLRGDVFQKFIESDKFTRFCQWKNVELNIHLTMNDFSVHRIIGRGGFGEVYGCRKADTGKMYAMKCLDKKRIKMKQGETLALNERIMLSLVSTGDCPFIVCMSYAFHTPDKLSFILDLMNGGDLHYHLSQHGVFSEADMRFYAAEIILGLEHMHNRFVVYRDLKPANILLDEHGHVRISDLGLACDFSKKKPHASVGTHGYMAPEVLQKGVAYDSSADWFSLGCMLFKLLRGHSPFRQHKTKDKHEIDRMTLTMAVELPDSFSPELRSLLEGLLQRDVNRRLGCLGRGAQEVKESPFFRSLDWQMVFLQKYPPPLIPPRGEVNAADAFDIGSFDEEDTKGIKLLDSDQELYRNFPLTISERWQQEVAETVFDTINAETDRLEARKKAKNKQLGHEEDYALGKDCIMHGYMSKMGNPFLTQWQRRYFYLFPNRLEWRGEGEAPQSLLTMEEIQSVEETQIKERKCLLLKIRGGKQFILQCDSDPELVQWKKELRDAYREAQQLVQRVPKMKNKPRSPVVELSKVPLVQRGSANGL
Chain of AP-2 complex subunit beta (Homo sapiens) (P63010 whole entry, looked up, the tested form may be a part, one chain of several): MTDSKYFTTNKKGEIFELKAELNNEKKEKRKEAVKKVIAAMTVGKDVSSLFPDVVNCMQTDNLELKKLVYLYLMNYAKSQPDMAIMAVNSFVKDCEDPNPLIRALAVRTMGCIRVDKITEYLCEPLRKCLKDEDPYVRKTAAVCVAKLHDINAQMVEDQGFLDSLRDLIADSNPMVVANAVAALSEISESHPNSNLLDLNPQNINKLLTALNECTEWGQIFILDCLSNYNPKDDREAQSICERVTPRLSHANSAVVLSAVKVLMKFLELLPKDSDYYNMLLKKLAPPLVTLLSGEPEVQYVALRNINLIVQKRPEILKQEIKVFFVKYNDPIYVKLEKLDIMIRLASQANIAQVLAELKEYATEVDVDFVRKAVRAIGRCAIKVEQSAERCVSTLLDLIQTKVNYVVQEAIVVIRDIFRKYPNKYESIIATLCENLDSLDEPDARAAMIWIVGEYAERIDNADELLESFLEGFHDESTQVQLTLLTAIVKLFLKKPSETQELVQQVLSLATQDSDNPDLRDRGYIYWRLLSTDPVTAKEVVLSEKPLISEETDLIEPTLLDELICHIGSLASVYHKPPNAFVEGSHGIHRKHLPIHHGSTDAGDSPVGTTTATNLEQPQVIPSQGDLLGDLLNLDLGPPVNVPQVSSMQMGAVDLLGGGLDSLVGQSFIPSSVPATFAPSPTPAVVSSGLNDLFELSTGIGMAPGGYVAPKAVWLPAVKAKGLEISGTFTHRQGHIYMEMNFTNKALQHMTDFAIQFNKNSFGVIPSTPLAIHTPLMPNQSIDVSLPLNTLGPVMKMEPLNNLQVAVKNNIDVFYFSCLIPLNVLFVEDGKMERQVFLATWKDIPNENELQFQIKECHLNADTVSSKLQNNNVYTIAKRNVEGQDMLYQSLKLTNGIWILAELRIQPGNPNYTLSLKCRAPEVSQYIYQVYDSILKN
Chain of Integrin beta-1 (Homo sapiens) + Integrin alpha-4 (Homo sapiens) (P05556 whole entry, looked up): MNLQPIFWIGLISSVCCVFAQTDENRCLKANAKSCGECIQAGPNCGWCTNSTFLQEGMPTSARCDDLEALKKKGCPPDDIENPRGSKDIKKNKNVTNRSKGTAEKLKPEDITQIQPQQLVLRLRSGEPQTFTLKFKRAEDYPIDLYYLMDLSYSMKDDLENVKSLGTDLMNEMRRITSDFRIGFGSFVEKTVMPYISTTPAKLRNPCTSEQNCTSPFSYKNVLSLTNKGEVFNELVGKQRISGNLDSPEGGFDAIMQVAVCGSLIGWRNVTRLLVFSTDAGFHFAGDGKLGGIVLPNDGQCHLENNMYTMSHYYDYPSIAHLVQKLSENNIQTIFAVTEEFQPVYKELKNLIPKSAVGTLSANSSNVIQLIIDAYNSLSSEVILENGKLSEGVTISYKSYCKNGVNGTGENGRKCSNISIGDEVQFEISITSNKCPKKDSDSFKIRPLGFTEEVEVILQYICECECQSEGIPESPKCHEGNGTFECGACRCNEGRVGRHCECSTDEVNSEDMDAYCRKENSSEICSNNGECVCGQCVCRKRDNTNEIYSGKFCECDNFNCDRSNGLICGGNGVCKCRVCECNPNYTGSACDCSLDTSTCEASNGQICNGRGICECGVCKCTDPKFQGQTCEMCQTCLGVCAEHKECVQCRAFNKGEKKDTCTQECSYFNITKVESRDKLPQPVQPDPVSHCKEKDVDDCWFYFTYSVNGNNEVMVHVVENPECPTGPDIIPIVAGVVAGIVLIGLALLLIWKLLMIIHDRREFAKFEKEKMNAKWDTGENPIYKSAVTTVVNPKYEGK
Chain of Integrin beta-1 (Homo sapiens) + Integrin alpha-4 (Homo sapiens) (P13612 whole entry, looked up): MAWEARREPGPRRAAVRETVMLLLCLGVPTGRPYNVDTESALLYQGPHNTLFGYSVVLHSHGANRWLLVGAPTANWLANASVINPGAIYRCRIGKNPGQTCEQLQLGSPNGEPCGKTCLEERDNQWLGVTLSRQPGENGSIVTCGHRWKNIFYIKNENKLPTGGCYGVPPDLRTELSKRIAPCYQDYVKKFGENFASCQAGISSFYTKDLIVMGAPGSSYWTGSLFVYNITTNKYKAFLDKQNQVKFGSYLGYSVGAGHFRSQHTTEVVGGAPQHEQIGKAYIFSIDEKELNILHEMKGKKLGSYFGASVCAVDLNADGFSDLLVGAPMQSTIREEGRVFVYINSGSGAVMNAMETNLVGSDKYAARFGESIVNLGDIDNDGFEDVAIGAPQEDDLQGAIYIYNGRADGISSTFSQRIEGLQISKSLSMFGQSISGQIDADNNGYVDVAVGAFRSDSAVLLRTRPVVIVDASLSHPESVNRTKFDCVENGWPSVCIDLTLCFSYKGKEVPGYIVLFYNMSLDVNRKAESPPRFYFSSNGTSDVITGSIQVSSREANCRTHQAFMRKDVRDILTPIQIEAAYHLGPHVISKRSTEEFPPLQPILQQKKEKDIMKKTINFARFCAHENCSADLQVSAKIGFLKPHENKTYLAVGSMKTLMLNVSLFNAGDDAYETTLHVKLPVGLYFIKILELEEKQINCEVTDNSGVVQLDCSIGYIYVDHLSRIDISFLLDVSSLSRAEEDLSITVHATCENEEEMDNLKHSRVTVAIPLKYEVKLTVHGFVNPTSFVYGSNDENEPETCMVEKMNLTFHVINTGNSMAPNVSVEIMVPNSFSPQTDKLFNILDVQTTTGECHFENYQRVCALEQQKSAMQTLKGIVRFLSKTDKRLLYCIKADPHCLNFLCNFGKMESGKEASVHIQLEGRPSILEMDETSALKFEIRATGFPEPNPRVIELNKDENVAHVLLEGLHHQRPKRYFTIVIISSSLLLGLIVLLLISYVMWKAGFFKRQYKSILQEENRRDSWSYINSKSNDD
Chain of Beta-2 adrenergic receptor (Homo sapiens) (P07550 whole entry, looked up): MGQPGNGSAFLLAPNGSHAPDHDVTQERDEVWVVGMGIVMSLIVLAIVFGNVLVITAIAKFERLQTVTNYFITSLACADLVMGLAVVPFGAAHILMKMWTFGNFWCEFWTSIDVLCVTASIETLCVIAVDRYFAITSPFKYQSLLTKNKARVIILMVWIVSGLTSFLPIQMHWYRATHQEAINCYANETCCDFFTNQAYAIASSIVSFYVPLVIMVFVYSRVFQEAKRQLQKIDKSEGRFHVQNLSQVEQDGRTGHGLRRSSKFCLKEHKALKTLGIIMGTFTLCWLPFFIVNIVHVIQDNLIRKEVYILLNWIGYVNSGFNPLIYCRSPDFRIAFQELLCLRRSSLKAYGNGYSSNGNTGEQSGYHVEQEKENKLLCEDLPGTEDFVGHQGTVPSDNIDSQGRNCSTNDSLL

Regarding `O=C(N/N=C/c1ccc([N+](=O)[O-])o1)c1ccc(O)cc1`, the percent of DMSO control GFP in experiment [1] was 103% (inactive). In addition, the GFP response vs DMSO in [2] is 118% (inactive); in [4] it was 77.6% (inactive). Also, the percent response of DMSO control in [3] was 112% (inactive). Besides, in [5], the GFP response, % of DMSO is 97.5% (inactive). In [6], this compound registered a double positive events of 47.6%. Moreover, in experiment [6], the vesicle binding response was 209% (inactive). Further, the inhibition in [7] was -21.7% (inactive); in experiment [11], -8.31% (inactive); in experiment [15], 8% (inactive). The superoxide response (% of plate) in experiment [8] was 136% (inactive). In experiment [9], the aptamer binding inhibition was -1% (inactive). Further, the values for the response in experiment [10] and in experiment [12] were -5.96% (inactive) and 4% (inactive), respectively. Also, the binding (% of control) in experiment [13] is 110% (inactive). For the same compound, in [14], the efflux inhibition (fraction of control) was 0.12 (inactive). The differentiation response in experiment [16] was 14.7% (inactive).
Turning to `OCCN(CCO)c1nc(N2CCCCC2)c2nc(N(CCO)CCO)nc(N3CCCCC3)c2n1`, the percent of DMSO control GFP in experiment [1] is 105% (inactive). Further, the GFP response vs DMSO was 102% (inactive) in experiment [2] and 107% (inactive) in [4]. In addition, in [3], the percent response of DMSO control is 100% (inactive). For the same compound, in experiment [5], the GFP response, % of DMSO was 108% (inactive). In [6], this compound came in with a double positive events of 62.5%. Also, the vesicle binding response in [6] was 175% (inactive). Besides, the figures for the inhibition in experiment [7], in experiment [11] and in [15] were -9.63% (inactive), 18.6% (inactive) and -6% (inactive), respectively. The superoxide response (% of plate) in [8] is 98% (inactive). Further, the aptamer binding inhibition in experiment [9] was 3% (inactive). Also, the response is 7.65% (inactive) in experiment [10] and 15.4% (active) in [12]. Also, the binding (% of control) in experiment [13] is 106% (inactive). For the same compound, the efflux inhibition (fraction of control) in experiment [14] is 0.08 (inactive). The differentiation response in experiment [16] is -7.94% (inactive).
With `O=CNC1CCCc2c1[nH]c1ccc(Cl)cc21` (stereo not given), in experiment [1], the percent of DMSO control GFP is 101% (inactive). In addition, the values for the GFP response vs DMSO in [2] and in [4] were 96.2% (inactive) and 89.4% (inactive), respectively. The percent response of DMSO control in experiment [3] was 100% (inactive). Further, the GFP response, % of DMSO in [5] is 98.3% (inactive). Moreover, the double positive events in experiment [6] amounted to 64.4%. Further, the vesicle binding response in experiment [6] is 173% (inactive). Besides, the inhibition in [7] was -5.64% (inactive); in experiment [11], -3.47% (inactive); in experiment [15] it was -3% (inactive). Besides, in experiment [8], the superoxide response (% of plate) was 113% (inactive). The aptamer binding inhibition in [9] was 2% (inactive). For the same compound, the response in [10] was 3.11% (inactive); in [12], 0.49% (inactive). The binding (% of control) in [13] is 95.9% (inactive). For the same compound, in experiment [14], the efflux inhibition (fraction of control) was -0.04 (inactive). In addition, in experiment [16], the differentiation response is 8.06% (inactive).
For the compound `COc1ccc(/C=C\c2nc(=O)c3ccccc3o2)cc1`, the percent of DMSO control GFP in experiment [1] was 111% (inactive). The GFP response vs DMSO in [2] was 100% (inactive); in experiment [4], 81.5% (inactive). Further, the percent response of DMSO control in experiment [3] was 101% (inactive). For the same compound, in [5], the GFP response, % of DMSO was 96.7% (inactive). Also, the double positive events in experiment [6] was 64.1%. Besides, the vesicle binding response in experiment [6] was 360% (inactive). The inhibition in experiment [7] was 6.81% (inactive); in [11] it was 0.71% (inactive); in [15] it was 3% (inactive). Also, the superoxide response (% of plate) in experiment [8] was 108% (inactive). For the same compound, in experiment [9], the aptamer binding inhibition was 5% (inactive). Besides, the response is 2.1% (inactive) in experiment [10] and 8.52% (inactive) in experiment [12]. Moreover, the binding (% of control) in experiment [13] was 98% (inactive). Besides, in experiment [14], the efflux inhibition (fraction of control) was -0.01 (inactive). The differentiation response in experiment [16] was 6.11% (inactive).
Turning to `C/C(=N\NC(=O)c1ccccc1[N+](=O)[O-])c1ccc(Br)s1`, in [1], the percent of DMSO control GFP is 98.4% (inactive). Further, the GFP response vs DMSO in experiment [2] was 107% (inactive); in experiment [4], 100% (inactive). In addition, the percent response of DMSO control in [3] was 107% (inactive). Also, in experiment [5], the GFP response, % of DMSO is 101% (inactive). The compound also returned a double positive events in experiment [6] of 57.5%. In experiment [6], the vesicle binding response was 94.2% (inactive). The inhibition was 0.25% (inactive) in experiment [7], 7.49% (inactive) in [11] and -10% (inactive) in experiment [15]. The superoxide response (% of plate) in experiment [8] was 97.9% (inactive). In addition, the aptamer binding inhibition in experiment [9] is 2% (inactive). In addition, the values for the response in experiment [10] and in experiment [12] were -0.6% (inactive) and -4.2% (inactive), respectively. In [13], the binding (% of control) is 95.7% (inactive). Moreover, the efflux inhibition (fraction of control) in experiment [14] was -0.235 (inactive). For the same compound, the differentiation response in experiment [16] was -4.57% (inactive).
